Source: the supplement of paper PMC3334620
The full ranking holds about 33,000 sequences; the median of “E-score (-0.5 to 0.5)” is about -0.036, and the highest 2% start at about 0.37. Shown is part of a subset that was picked to be rich in the highest values.

biological target: T1, Yer064c (UniProt P40041); assay: PBM E-score (8-mer binding enrichment) (E-score (-0.5 to 0.5)); higher = stronger / more preferred TF binding; conditions: protein concentration: 200 nM; construct: GST-full length
T1 sequence: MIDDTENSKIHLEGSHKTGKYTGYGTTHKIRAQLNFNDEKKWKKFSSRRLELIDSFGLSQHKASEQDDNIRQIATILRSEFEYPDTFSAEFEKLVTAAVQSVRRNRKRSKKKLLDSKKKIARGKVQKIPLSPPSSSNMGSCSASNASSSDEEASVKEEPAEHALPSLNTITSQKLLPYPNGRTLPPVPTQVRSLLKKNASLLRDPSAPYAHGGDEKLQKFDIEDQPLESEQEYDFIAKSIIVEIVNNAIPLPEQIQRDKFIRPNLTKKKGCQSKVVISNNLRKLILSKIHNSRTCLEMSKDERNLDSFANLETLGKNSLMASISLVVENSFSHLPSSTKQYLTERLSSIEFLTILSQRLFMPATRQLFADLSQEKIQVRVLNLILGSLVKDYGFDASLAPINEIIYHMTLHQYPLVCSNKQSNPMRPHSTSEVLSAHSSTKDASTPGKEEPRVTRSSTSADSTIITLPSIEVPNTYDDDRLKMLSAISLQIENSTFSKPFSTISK
Summary of the method: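 Bound GST-tagged yeast transcription factors, applied at about 100-200 nM to double-stranded universal all-10-mer Agilent arrays, were detected with fluorescent anti-GST. Scans were normalised with masliner. A modified Wilcoxon-Mann-Whitney statistic, the E-score, was assigned to each ungapped eight-base word pooled with its reverse complement by the Universal PBM Analysis Suite.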

| Sequence | PBM E-score |
| --- | --- |
| GACCGAAC | -0.059 |
| CATAGTCG | 0.374 |
| AGTCGCAG | 0.367 |
| GAGACTAA | 0.413 |
| AGTGATAC | 0.0829 |
| TGGTCAAA | -0.0461 |
| AATGCGTA | 0.00743 |
| TACGGCGA | -0.108 |
| ACGCATAC | -0.135 |
| AACGTAAT | 0.023 |
| GTCACTCA | 0.334 |
| GACTACTC | 0.427 |
| AACTCCCA | -0.184 |
| GTCCTCAA | 0.159 |
| ATTAAGGA | 0.176 |
| TAGTCTCA | 0.36 |
| CCAGAAAG | 0.0675 |
| CGCGTAAC | -0.139 |
| AGAGTCTG | 0.147 |
| AGAGTCAC | 0.485 |
| GCGAGCCC | -0.21 |
| AAGCGGGA | -0.239 |
| TAATCACA | 0.419 |
| CCAGTCGC | -0.0128 |
| AATATAAA | 0.0817 |

| Sequence | PBM E-score |
| --- | --- |
| GAGGTGAC | 0.224 |
| TACTTCTA | 0.0324 |
| GTCAATTA | 0.123 |
| CACTATAC | -0.184 |
| AAGTCGGC | -0.0537 |
| ACTGTTGC | -0.0887 |
| ATACTCAC | 0.312 |
| GACTACCA | 0.413 |
| CCATCATA | -0.0232 |
| AGGAATCG | 0.235 |
| CTCATACA | 0.184 |
| ACCGGCAG | -0.243 |
| CACGACAC | -0.043 |
| CAGTAAAG | 0.0694 |
| AACGGAAC | -0.134 |
| ACCGCCCA | -0.117 |
| CTCATCGA | 0.173 |
| CGCTGCTC | -0.243 |
| GACGGCAA | -0.0972 |
| AACTCGTA | -0.019 |
| ATGGAGTC | 0.398 |
| ACTGCGAC | 0.228 |
| CGAAGTCG | 0.286 |
| AACTAGCA | -0.00106 |
| ATCAGGAA | 0.00077 |

| Sequence | PBM E-score |
| --- | --- |
| CAGTGGTC | 0.0376 |
| ATTCACGC | 0.132 |
| ATGACTTG | 0.435 |
| ACATAGTG | 0.0787 |
| GTACTCAA | 0.314 |
| CTTAATAA | 0.136 |
| ATCGACAG | -0.109 |
| CGAGACGA | -0.0652 |
| AGTCATAT | 0.484 |
| AAGTAGTG | -0.157 |
| CGTGTATA | 0.0534 |
| ATGACTGA | 0.464 |
| CATTCAAC | 0.0337 |
| GTAAGGTA | 0.00781 |
| GGAGTCAC | 0.485 |
| ACAGTCAG | 0.378 |
| ACGACGAT | 0.023 |
| AAGTCTCC | 0.107 |
| AATTGACG | -0.178 |
| AGTCACGA | 0.466 |
| CGAGAGAC | 0.0137 |
| ATCGATGC | -0.198 |
| GGCAGCAA | -0.355 |
| AAATGACT | 0.475 |
| CCTGATGC | -0.0643 |

| Sequence | PBM E-score |
| --- | --- |
| ATCGATAG | 0.0388 |
| AAGCCAGC | -0.181 |
| GGTGGCTA | 0.181 |
| TCAAGTCA | 0.379 |
| CTTAGTAA | 0.161 |
| AGCCATGA | 0.282 |
| GTGGCAAC | -0.295 |
| ACTCACAA | 0.395 |
| AGAAGCAG | -0.1 |
| CGATGTCA | -0.0638 |
| ATATCTCA | 0.0798 |
| ATTCATCC | 0.119 |
| GAGATAGA | -0.206 |
| GCACCCCA | -0.26 |
| AACTATAA | 0.0773 |
| AGGCACAT | -0.117 |
| CAAGAGTG | -0.108 |
| CGTAGTAA | -0.0636 |
| AGACTCTG | 0.301 |
| CACGAGTC | 0.39 |
| AGGTGACG | -0.188 |
| AGAGACAA | -0.175 |
| CAATCAGA | 0.208 |
| CCGAGTCC | 0.195 |
| GAGTCTCA | 0.411 |

| Sequence | PBM E-score |
| --- | --- |
| ATGACTAG | 0.48 |
| AACCGTAC | -0.0826 |
| CTCATGAA | 0.202 |
| AAGTGATT | 0.394 |
| AATCGACT | 0.258 |
| ACGTCACG | -0.289 |
| CTGACTCC | 0.46 |
| CATGAATC | 0.423 |
| ACATGAGA | 0.284 |
| ACCTGGTC | -0.12 |
| CTTGACCC | -0.164 |
| CTCACGCC | 0.172 |
| AGGTCACT | 0.0701 |
| CATCTCGC | 0.0122 |
| AGACAGCC | -0.181 |
| GGACTCAA | 0.409 |
| TCCAACCA | -0.132 |
| GCCCTTAA | -0.185 |
| GGATTCCA | 0.0871 |
| GACTCATC | 0.478 |
| GCGATCCA | -0.145 |
| TGATTCCA | 0.398 |
| GATTTACC | 0.00206 |
| GATTATGC | 0.112 |
| CCGGTTAA | -0.0828 |

| Sequence | PBM E-score |
| --- | --- |
| AGTCACAT | 0.469 |
| GCGAGTAA | 0.206 |
| CTCAGATA | 0.268 |
| CATTAGTA | 0.257 |
| AAAAGGAT | -0.0899 |
| CGGAGTTA | -0.0037 |
| CTGGATTC | 0.00174 |
| AATGAATG | -0.0293 |
| AATCATCG | 0.439 |
| CAGACTAA | 0.317 |
| TCGTAGCA | 0.128 |
| CGAGTCAA | 0.444 |
| AAGGACTG | 0.184 |
| CGGAGTCA | 0.477 |
| ACCAAAAA | 0.186 |
| CGGTTGAC | 0.0774 |
| CACCTTGG | -0.142 |
| CGAGACAC | 0.13 |
| GCGTAGAA | -0.12 |
| CTATAGCC | -0.0342 |
| AACGGTGC | -0.101 |
| AAGACTAT | 0.417 |
| AATCACTC | 0.385 |
| CAAGTCAC | 0.36 |
| CGACTCTC | 0.381 |

| Sequence | PBM E-score |
| --- | --- |
| GCTCACCC | -0.0459 |
| CAGATGAC | 0.215 |
| GGCCGTCA | -0.262 |
| CCGTCATA | 0.0861 |
| AGTACACA | 0.239 |
| AGTCGTCA | 0.389 |
| CTCAAGGC | 0.104 |
| CAAGCGAC | -0.0326 |
| CAGTCGTA | 0.265 |
| CCATCGGA | -0.00521 |
| ATCGCTGA | 0.0828 |
| ATGTAGTG | 0.0118 |
| CTTGCCAC | 0.0476 |
| AGCCACTC | 0.0575 |
| AGTGATTA | 0.4 |
| CATCTCGG | 0.181 |
| CCCTTGAA | -0.0587 |
| ACAGTCGG | 0.181 |
| CTGGGGAC | -0.0825 |
| ACTCAACT | 0.337 |
| GATTCACC | 0.372 |
| ATAGGACG | -0.178 |
| AATCAACG | 0.308 |
